Experimental data: PubChem BioAssay (NCATS)
Where “and” joins values, the source holds several entries; their conditions need not be identical. Equal entries are not always repeated. Results filed as inconclusive are left out. A number with no mark means an inactive call. Calls of active or inactive are those of the source. Calls come from the whole dose curve; as a rule, active = well fitted cell-killing curve with a large enough effect; inconclusive = small, poorly fitted or top-dose-only effect, or effect the other way; inactive = no such curve, though single readings can be large or run the other way.

Test: Cell Viability qHTS for small molecule stabilizers of the endoplasmic reticulum resident proteome (AID 1508629);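 note: compound exposure about 46 h in total before the viability read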
Conditions: cell viability counter-screen, 100 nM thapsigargin for final 4 h
Excerpt: Assay Provider: Brandon K. Harvey Ph.D.
National Institute on Drug Abuse, National Institutes of Health, Baltimore, MD
Endoplasmic reticulum (ER) dysregulation is associated with human pathologies including neurodegenerative, cardiovascular, muscular, and diabetic conditions. Maintenance of ER calcium is critical for functions of the ER and its depletion can lead to loss of ER resident proteins, in a process termed exodosis. Therapeutic compounds capable of attenuating the redistribution of ER proteins under pathological conditions may slow or stop disease progression. To identify such compounds, we performed a quantitative high-throughput screen (qHTS) using the SERCaMP assay, which monitors secretion of ER resident proteins triggered by calcium depletion.
SERCaMP was initially developed as a reporter of ER calcium homeostasis using a Gaussia luciferase with a modified signal peptide and carboxy-terminus (GLuc-SERCaMP), modifications that confer secretion of the reporter in response to ER calcium depletion (Henderson et al., 2014). The assay was used to screen 9,501 compounds, including a collection of drugs approved by the FDA (US), EMA (EU), NHI (Japan), and HC (Canada) regulatory agencies (Huang et al., 2011). Since the SERCaMP reporter reflects the exodosis phenomenon (Trychta et al., 2018a), compounds identified in the screen have the potential to prevent exodosis by different mechanisms such as stabilizing ER calcium or augmenting ERS retrieval.
1. Henderson, M.J., Wires, E.S., Trychta, K.A., Richie, C.T., and Harvey, B.K. (2014). SERCaMP: a carboxy-terminal protein modification that enables monitoring of ER calcium homeostasis. Mol Biol Cell 25, 2828-2839.
2. Huang, R., Southall, N., Wang, Y., Yasgar, A., Shinn, P., Jadhav, A., Nguyen, D.T., and Austin, C.P. (2011). The NCGC pharmaceutical collection: a comprehensive resource of clinically approved drugs enabling repurposing and chemical genomics. Sci Transl Med 3, 80ps16.
3. Trychta, K.A., Back, S., Henderson, M.J., and Harvey, B.K. (2018a). KDEL Receptors Are Differentially Regulated to Maintain the ER Proteome under Calcium Deficiency. Cell Rep 25, 1829-1840 e1826.
SEQUENCE No. (1, 2, 3, etc.); […] (e.g., Cells, Incubation, Reagent, etc.); VALUE and DESCRIPTION.
1; Reagent; 5 uL; 1000 SH-SY5Y cells per wells
3; Compound; 23 nL; Control inhibitor / compound library
5; Reagent; 100 nM; Thapsigargin
7; Reagent; 5 uL; CellTiter-Glo (Promega)
8; Time; 10 min; room temperature
9; Detection; Luminescence; ViewLux imaging system
NOTES (numbers refer to sequence above)
1; SH-SY5Y human neuroblastoma cells stably expressing GLuc-SERCaMP (SH-SY5Y-GLuc-ASARTDL) cells were seeded in 1,536 well white tissue culture treated plates (Corning, Cat# 7464) in DMEM-high glucose-sodium pyruvate (ThermoFisher Scientific, Cat #10569) supplemented with 10% bovine growth serum (Hyclone), 10 U/ml penicillin (Gibco), 10 ug/ml streptomycin (Gibco), and 20 mM HEPES.
2; Assay plates were incubated for 5 hr at 37C in a humidified incubator containing 5% CO2.
3; qHTS libraries (23 nl, final concentrations of 1.53 uM, 7.67 uM, 38.3 uM) or controls (neutral control: DMSO, positive control: dantrolene) were added using a Kalypsis pin-tool Robotic System equipped with 1536 pinheads.
4; Cells were then incubated for 42 hours at 37C, 5% CO2.
5; Thapsigargin was added at 100 nM to deplete ER calcium stores.
6; Cells were incubated for 4 hr (37C, 5% CO2).
7; Cell viability was measured using the CellTiter-Glo Luminescent Cell Viability Assay (Promega). Briefly, an equal volume of reagent was added to each well. Plates were rotated for 2 min.
8; Assay plates were incubated for 10 min at room temperature.
9; Luminescence was measured using a ViewLux CCD imaging system (Perkin Elmer) equipped with clear filters.
% is set by controls: 0 for no effect and ±100 for the full control effect; potency is the fitted concentration of half-maximal effect.

For CN1C2CCC1CC(OC(=O)C(CO)c1ccccc1)C2 (centres undefined), which max response is on record?
The max response was -15.7% and 13.4%.

For CC12CC3CC(C)(C1)CC(N)(C3)C2, which max response is on record?
The max response was 23.1%.

For Clc1ccc2c(c1)C(N1CCNCC1)=Nc1ccccc1O2, which max response is on record?
The max response was -4.18%.

With CCCCc1oc2ccccc2c1C(=O)c1cc(I)c(OCCN(CC)CC)c(I)c1 as the compound, how does the max response read?
The max response was 10.4%.

For CC(CCc1ccc(O)cc1)NCCc1ccc(O)c(O)c1 (centres undefined), which max response is on record?
Its max response is 27%.

Which max response does the source give for CN1CCC(=C2c3ccccc3CC(=O)c3sccc32)CC1 here?
Its max response is 19.1%.

With CN(C)CCCN1c2ccccc2CCc2ccc(Cl)cc21 as the compound, how does the max response read?
Its max response is -4.23%.

For Cn1c(=O)c2c(ncn2C)n(C)c1=O, which max response is on record?
The max response was 8.95% [middle of 5 runs].

For O=C(Nc1ccc([N+](=O)[O-])cc1Cl)c1cc(Cl)ccc1O, which Potency is on record?
The Potency was 5.01 µM (active).

For C[C@@H]1CC(=O)NN=C1c1ccc(NN=C(C#N)C#N)cc1, which max response is on record?
The max response was -18.7%.

Which max response does the source give for COc1ccc(CCN(C)CCCC(C#N)(c2ccc(OC)c(OC)c2)C(C)C)cc1OC (centres undefined) here?
The max response was -5.84%.

For O=c1c(O)c(-c2ccc(O)c(O)c2)oc2cc(O)cc(O)c12, which max response is on record?
The max response was -19.3% and 6.63% and -20.3%.

For COc1ccccc1OCCNCC(O)COc1cccc2[nH]c3ccccc3c12 (centres undefined), which Potency is on record?
The Potency was 25.1 µM (active).

For NC12CC3CC(CC(C3)C1)C2, which max response is on record?
Its max response is 12.2% and 7.67%.
